Assay results published in PubChem BioAssay (Tox21).
Inconclusive results are not listed. Values without a mark were called inactive. Calls follow the shape of the dose curve; as a rule, active = well fitted cell-killing curve with a large enough effect in the repeat runs; inconclusive = weak or mixed curves, or effect the other way; inactive = flat fitted curve, though single readings scatter.

Assay: qHTS assay to identify small molecule agonists of the constitutive androstane receptor (CAR) signaling pathway - cell viability counter screen (AID 1224836); also: nearly all actives have a fitted effect of over 45% in size
Conditions: HepG2-CYP2B6-hCAR viability, CellTiter-Fluor, 23 h, PK11195 added to every well; series mostly up to 92.4 µM; viability change, negative = cytotoxic: at the top concentration
Outline: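 Cell viability multiplexed with the CAR agonist screen: CellTiter-Fluor fluorescence after 23 hr at 37 C. HepG2-CYP2B6-hCAR cells got compounds at 15 concentrations with PK11195 at 0.75 uM final.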
% is scaled to controls: 0 for no effect and ±100 for the full control effect.

Row | Compound | viability change, negative = cytotoxic
1 | O=C1CCCCCCCCCCCCCC1 | 8.17%
2 | Cc1ccc2nc(-c3ccc(N)cc3)sc2c1S(=O)(=O)O | 15.4% [at 42.5 µM]
3 | CCCOC(=O)c1ccc(O)cc1 | 1.03%
4 | CCCCCCCCCCCCCCCCC(C(=O)O)C(O)(CC(=O)O)C(=O)O (stereo unspecified) | -5.73% [at 42.5 µM]
5 | C=CCc1cc(S(=O)(=O)c2ccc(O)c(CC=C)c2)ccc1O | -12.9%
6 | Oc1ccc(Cl)cc1C1CCCC1 | -6.92%
7 | CCCCCCCCCCCCCCCCCCNC(=O)OC1CCN(C(=O)OC[C@H](COC(=O)N(Cc2cccc[n+]2CC)C(=O)c2ccccc2OC)OC)CC1 | -10.9% [at 42.5 µM]
8 | S=C1NC=NC2N=CNC12 (stereo unspecified) | -30.4%
9 | O=C(N[C@H](CO)[C@H](O)c1ccc([N+](=O)[O-])cc1)C(Cl)Cl | 6.67%
10 | CC(Cc1ccc(O)c(O)c1)C(C)Cc1ccc(O)c(O)c1 (stereo unspecified) | -6.43%
11 | CC1=C(/C=C/C(C)=C/C=C/C(C)=C\C(=O)O)C(C)(C)CCC1 | -18.4%
